Only some compounds are listed: those with a hit (about 3.7% of all), similar ones and a draw of the others.
TMEM16A act: mouse TMEM16A channel activation, primary screen; HEK293 TMEM16A/YFP-H148Q/I152L, iodide quench fluorescence; active compounds read low; B-score at 10 µM; 340,000 tested, 0.3% active; AID 623877;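 active means fluorescence-ratio B-score plate-corrected deviation score at least 3 library SD below zero, with starting fluorescence score within 5 deviations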;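 further: channel opened by trigger with iodide after compound preincubation; score built on the fluorescence ratio of max minus min over baseline; more negative score means more quench and so TMEM16A activation or potentiation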
GPR7 antagonist: human neuropeptides B/W receptor 1 antagonism. AID 1861. GPR7-expressing cells, fluorescence antagonist assay. 290,000 tested, 1.1% active. inhibition, % at 4.4 µM. P48145; in the data active means inhibition above about 16%, passing the limit was not always enough;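 further: cells stimulated with the agonist NPW; 0% = agonist with vehicle and 100% = vehicle without agonist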
ANO1 block: inhibitors of mouse TMEM16A calcium-activated chloride channel. normalized B-score (activity score, 25-100; higher = stronger inhibition) at 10 µM. HEK293 TMEM16A/YFP iodide influx fluorescence, ionomycin. AID 588511. 310,000 tested, 1.2% active;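 active means ratio plate-corrected score three or more library SD toward inhibition, starting fluorescence score within five deviations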;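 further: score derived from kinetic fluorescence span divided by baseline fluorescence per well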
Kir21 inh: inhibitors of mouse Kir2.1 inward-rectifier potassium channel; P35561; HEK293-Kir2.1, FluxOR thallium flux fluorescence; active compounds read low; B-score at 10 µM; 310,000 tested, 0.85% active;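 active means fluorescence ratio B-score at or below minus 3 SD of library scores, with starting-brightness B-score within 2 SD, cut at about -4.2 in these data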;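 further: channel flux triggered by added potassium and thallium sulfate stimulus; B-score of peak minus minimum fluorescence over baseline after thallium stimulus; more negative B-score means stronger Kir2.1 block with less thallium influx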
CHT block: inhibitors of human choline transporter CHT. Q9GZV3. CHT-expressing cells, membrane potential dye, choline response; active compounds read low. B-score at 10 µM. 310,000 tested, 0.86% active. AID 488975;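 active means B-score over 3 SD under the library average, and starting fluorescence ratio not unusually high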;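 further: choline stimulus applied at its EC90 after an EC20 pre-addition; B-score computed on integrated fluorescence ratio after choline addition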
Target sequence (Q9GZV3 whole entry, looked up): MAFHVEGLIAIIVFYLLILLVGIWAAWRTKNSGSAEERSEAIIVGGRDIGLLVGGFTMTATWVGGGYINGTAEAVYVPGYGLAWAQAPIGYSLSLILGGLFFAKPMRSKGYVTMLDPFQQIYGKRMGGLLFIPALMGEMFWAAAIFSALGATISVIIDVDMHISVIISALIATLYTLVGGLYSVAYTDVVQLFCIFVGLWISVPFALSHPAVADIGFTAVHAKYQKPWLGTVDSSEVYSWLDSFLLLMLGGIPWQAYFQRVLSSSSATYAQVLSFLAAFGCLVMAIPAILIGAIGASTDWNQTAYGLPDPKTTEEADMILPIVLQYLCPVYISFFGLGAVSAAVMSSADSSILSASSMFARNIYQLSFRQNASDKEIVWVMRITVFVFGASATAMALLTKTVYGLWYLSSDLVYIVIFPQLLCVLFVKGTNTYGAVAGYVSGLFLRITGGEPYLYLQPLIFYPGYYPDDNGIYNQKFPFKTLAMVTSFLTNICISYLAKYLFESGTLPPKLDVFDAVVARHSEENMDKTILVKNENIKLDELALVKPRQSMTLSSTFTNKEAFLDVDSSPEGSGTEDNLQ
CHT PAM: allosteric activators of human choline transporter CHT; Q9GZV3; CHT-expressing cells, membrane potential dye, choline EC20; active compounds read high; LV-AA mutant CHT in HEK293 cells; B-score at 10 µM; 310,000 tested, 0.49% active;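 active means initial fluorescence not abnormally high and integrated response B-score, plate-corrected, over 3 SD above library mean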
CHT act confirm: human CHT activation, confirmatory screen; AID 504833; 2,500 tested, 91% active; activation, % at 10 µM; CHT-expressing cells, membrane potential dye fluorescence (FDSS); % of choline EC20–EC90 response window; HEK293 expressing CHT LV-AA mutant; choline added at its EC20; shares compounds with CHT PAM;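 active means primary screen active, with duplicate mean activation above negative control mean plus 3 SD, cut at about 11% in these data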
HEK293 MP dye: counter-screen for CHT activators: effect in parental HEK293 cells; membrane potential dye fluorescence (FDSS); measured after EC20 choline addition; shares compounds with CHT PAM; 2,500 tested, 62% active; AID 623908; ratio readout change at 10 µM, hits read low;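 active means duplicate-averaged ratio beyond 3 SD from buffer wells, up or down, though filed actives are nearly all decreases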
* = called active by the depositor; i = inactive; · = not tested or not shown.

SMILES | TMEM16A act | GPR7 antagonist | ANO1 block | Kir21 inh | CHT block | CHT PAM | CHT act confirm | HEK293 MP dye
Cc1ncn(-c2ccccc2)c1-c1ccccc1 | i | · | i | -0.51 | i | i | · | ·
Cc1cc(C)cc(-n2c(C)c3c(C)nnc(C)c3c2C)c1 | i | -9.2 | i | -2.65 | i | i | 43.0* | -27.6*
CCOC(=O)c1ccc(N=C2SC(C(=O)Nc3ccc(C(=O)O)cc3)CC(=O)N2Cc2cccs2)cc1 (stereo unspecified) | i | -1.8 | i | 1.91 | i | i | · | ·
O=C(c1ccccc1)N1CCN(C(=O)c2ccccc2Br)CC1 | i | 20.3 | i | -0.03 | i | i | · | ·
CCN(Cc1ccccc1)C(c1ccc(Cl)cc1)c1nnnn1C(C)(C)C (stereo unspecified) | i | -8.8 | i | 0.87 | i | 7.19* | 31.6* | i
Cn1c(=O)c2c(nc(CN3CCN(c4cccc(Cl)c4)CC3)n2CCc2ccccc2)n(C)c1=O | i | -5.2 | i | 0.38 | i | 9.31* | 24.4* | i
CCc1ccc(S(=O)(=O)Nc2cc3c(cc2N2CCOCC2)n(C)c(=O)c(=O)n3C)cc1 | i | -11.1 | i | 1 | i | 7.23* | 55.5* | -46.7*
O=S(=O)(c1ccccc1)c1nc(NCc2ccccc2)sc1Cl | i | -14.0 | i | 0.46 | i | i | · | ·
Cc1cc(C)n2nc(C(=O)N/N=C/c3cn(C)nc3C)nc2n1 | i | -10.8 | i | -0.18 | i | i | 48.4* | -30.2*
O=C(c1cc(COc2c(F)cccc2F)on1)N1CCC(c2ccccc2F)C1 (stereo unspecified) | i | -5.4 | i | 0.05 | i | i | · | ·
CCOc1ccc(-c2nnc(-c3cccnc3)o2)cc1OCC | i | -11.1 | i | -0.44 | i | i | 32.5* | -27*
COc1ccc(C(=O)Nc2ccc(Cl)c(S(=O)(=O)Nc3ccccc3OC)c2)cc1 | i | 13.6 | i | -2.82 | i | i | · | ·
O=[N+]([O-])c1cnc2nc(-c3ccncc3)nn2c1O | i | -8.3 | i | 0.66 | i | i | 43.7* | -44.8*
CCC(=O)N1CCN(c2ccccc2NC(=O)c2ccc([N+](=O)[O-])o2)CC1 | i | 20.8 | i | -1.83 | i | 8.85* | 11.9* | i
Cn1cccc1/C=C1\SC(=S)N(NC(=O)c2cccc(Cl)c2)C1=O | i | 6.1 | i | · | i | i | · | ·
C[n+]1ccccc1/C=C/c1ccc([N+](=O)[O-])cc1 | i | -11.7 | i | 0.05 | i | i | · | ·
C/C=C/c1ccc(OCCCCOc2ccccc2C(C)=O)c(OC)c1 | i | -3.3 | i | 0.93 | i | i | · | ·
O=C1c2ccccc2C(=O)N1CCCCSc1nc2ccccc2c(=O)n1CCCN1CCOCC1 | i | -1.7 | i | -3.53 | i | i | 34.9* | i
NS(=O)(=O)c1ccc(NC(=O)c2ccc3nccnc3c2)cc1 | i | 13.7 | i | 0.25 | i | 7.53* | 38.7* | -27.5*
CCOC(=O)c1ncccc1NC(=O)CC(=O)Nc1cccnc1C(=O)OCC | i | · | i | -0.22 | i | i | 31.8* | -35.9*
C#CCn1c(O)c(N=NC(=O)CNC(=O)c2cccnc2)c2ccccc21 | i | -15.8 | i | 1.5 | i | i | · | ·
Cc1ccc(NC(=O)COc2cccc(C)c2C)cc1S(=O)(=O)N1CCCCCC1 | i | · | i | 0.64 | i | i | · | ·
CCCN(C(=O)CCl)C1=CCCCC1 | i | 1.4 | i | 0.16 | i | i | · | ·
COCC(=O)n1nc(NCc2ccc(OC)cc2)nc1NCc1ccc(OC)cc1 | i | -7.9 | i | -0.06 | i | i | 10.1* | i
Cn1c(SCC(=O)N2CCCc3ccccc32)nc2cccnc21 | i | -5.0 | i | -0.98 | i | i | · | ·
SMILES | TMEM16A act | GPR7 antagonist | ANO1 block | Kir21 inh | CHT block | CHT PAM | CHT act confirm | HEK293 MP dye
Cc1ccc(-c2c[n+](CC(=O)c3cccs3)c3n2CCC3)cc1 | i | -6.2 | i | -0.09 | i | i | · | ·
COCCCN1CN(S(=O)(=O)c2ccc(C)cc2C)c2nc3ccccc3nc21 | i | -10.7 | i | -1.36 | i | i | · | ·
CCOc1ccc(S(=O)(=O)NCc2ccco2)c2ccccc12 | i | -4.3 | i | -2.18 | i | i | 16.5* | i
CNCCOc1ccccc1-c1ccccc1 | i | -8.2 | i | -0.59 | i | i | · | ·
CC1CN(C2=Nc3cccc4cccc2c34)CC(C)O1 (stereo unspecified) | i | -0.2 | i | 0.74 | i | i | 57.6* | -56.4*
Clc1ccc2c(N3CCOCC3)ccnc2c1 | i | -14.9 | i | -0.99 | i | i | 50.0* | -49.8*
Cc1cc(C)c(C#N)c(SCc2cn3ccccc3n2)n1 | i | 1.5 | i | -2.59 | i | 6.5* | 50.8* | -46.1*
O=C(Cn1cnc2cc([N+](=O)[O-])ccc2c1=O)NCc1ccccc1 | i | -9.5 | i | -0.93 | i | i | · | ·
CCc1n(CC(O)COC2CCCCC2)c2ccccc2[n+]1C (stereo unspecified) | i | -5.9 | i | -0.13 | i | i | · | ·
CCCc1cc(=O)oc2cc(OCC(=O)NCCCN3CCOCC3)ccc12 | i | -12.2 | i | 0.02 | i | i | 37.1* | -35.5*
O=C(NC(NNc1ccc([N+](=O)[O-])cc1)(C(F)(F)F)C(F)(F)F)c1ccccc1Cl | i | -8.1 | i | 0.96 | i | i | · | ·
Cn1c(=O)c(=O)n(C)c2cc(N3CCCCC3)c(NS(=O)(=O)c3ccc([N+](=O)[O-])cc3)cc21 | i | -0.6 | i | 0.03 | i | 10.3* | 51.6* | -47.4*
FC(F)Oc1ccc(-n2cc(-c3ccccc3)[n+]3c2CCCCC3)cc1 | i | 1.3 | i | -0.83 | i | i | · | ·
CCN(CC)CCCN(C(=O)c1cccs1)c1nc(-c2ccc(OC)cc2)cs1 | i | 12.7 | i | -4.06 | i | 6.32* | 48.0* | -47.2*
CC(C)CN1C(=S)SC(C)(C)C1n1oc(=O)n(-c2ccccc2)c1=O (stereo unspecified) | i | -3.6 | i | -0.61 | i | i | · | ·
CN(C)CCNc1ncnc2ccccc12 | i | -10.6 | i | 0.6 | i | i | 18.3* | -52.5*
O=c1oc2ccccc2cc1-c1cn2cccnc2n1 | i | 7.1 | i | -0.7 | i | i | 20.3* | -32.8*

Screening results deposited in PubChem BioAssay by several laboratories.
